Source: PubChem BioAssay
Hits are enriched below; roughly 21% of the tested compounds scored in any of these assays.
IL-1B inflam inh: blocks inflammasome-driven IL-1 beta release; THP-1 LPS/ATP IL-1B secretion, AlphaLISA, 16 h; stronger effect = lower value; activity change, % at 57.5 µM; 360,000 compounds, 4.7% hits; in the data active = activity change below about -50%; inconclusive = mostly about -30% to -49%
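Secreted IL-1B measured by AlphaLISA bead assay after 16 h compound exposure of THP-1 cells; compounds (final up to 57.5 uM) added 1 h before LPS (250 ng/mL) and ATP (1.25 mM) stimulation; lower signal means less secretion.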
TDP1 cell CPT: DT40-hTDP1 cell growth loss with CPT. chicken DT40 Tdp1-/-;hTDP1 cells + 20 nM CPT, ATP luminescence, 48 h. Potency, µM (highest dose often 46.2 µM), for inactives: top-dose activity change, negative = growth inhibition, actives largely listed as inhibitors. 420,000 compounds, 12% hits; note: potency is the fitted concentration of half-maximal effect; nearly all actives have a fitted effect of over 55% in size
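Cell growth measured by CellTiter-Glo luminescence after a minimum 48 h, 37 C compound exposure with 20 nM CPT in Tdp1-knockout DT40 cells stably expressing hTDP1, seeded 400/well; qHTS titration format.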
TDP1 cell noCPT: qHTS for Inhibitors of human tyrosyl-DNA phosphodiesterase 1 (TDP1): qHTS in cells in absence of CPT; 420,000 compounds, 15% hits; AID 686978, 2013; DT40 Tdp1-/- hTDP1 cells, no CPT, ATP luminescence, 48 h; Potency, µM (highest dose often 46.2 µM), for the others: top-dose activity change, negative = growth inhibition, most hits filed as inhibitors; note: potency is the fitted concentration of half-maximal effect; nearly all actives have a fitted effect of over 55% in size
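DT40 Tdp1-/-;hTDP1 cells, no CPT (DMSO vehicle only), 400 cells/well; compounds pin-transferred; ≥48 hr, 37 °C; CellTiter-Glo 30 min RT dark, luminescence read.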
RORgamma inh: ROR gamma (mouse) transcription inhibition; P51450; Drosophila S2 Gal4-RORgamma UAS-luciferase reporter, 20 h; Potency, µM (doses to about 53.6 µM), inactives show at the highest dose activity change, negative = inhibition, hits mostly inhibitors; 310,000 compounds, 5.4% hits; AID 2551; note: potency is the fitted concentration of half-maximal effect; nearly all actives have a fitted effect of over 60% in size
Target sequence (P51450 whole entry, looked up, the tested form may be a part): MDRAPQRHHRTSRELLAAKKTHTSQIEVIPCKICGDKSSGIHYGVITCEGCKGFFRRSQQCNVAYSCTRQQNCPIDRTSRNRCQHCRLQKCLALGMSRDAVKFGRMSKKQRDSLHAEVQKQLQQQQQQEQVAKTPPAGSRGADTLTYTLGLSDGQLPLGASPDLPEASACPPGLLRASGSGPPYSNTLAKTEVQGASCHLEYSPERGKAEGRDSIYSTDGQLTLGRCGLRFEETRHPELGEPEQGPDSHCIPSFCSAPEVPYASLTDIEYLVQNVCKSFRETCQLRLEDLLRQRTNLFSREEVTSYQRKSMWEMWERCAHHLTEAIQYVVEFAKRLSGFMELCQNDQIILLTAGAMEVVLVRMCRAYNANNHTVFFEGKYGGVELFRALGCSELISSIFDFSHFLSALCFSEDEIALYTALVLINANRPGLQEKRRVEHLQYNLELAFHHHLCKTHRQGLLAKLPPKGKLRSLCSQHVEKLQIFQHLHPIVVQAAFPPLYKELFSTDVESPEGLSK
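Using a luciferase readout, inhibitors were identified by reduced reporter activity in Drosophila cells coexpressing a copper-inducible Gal4–ROR gamma fusion and UAS-driven Photinus luciferase, incubated 20 hr after 700 uM copper sulfate.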
Gal4-VP16 FLuc: inhibits Gal4-VP16 luciferase reporter, ROR gamma counter-screen | Drosophila S2 Gal4-VP16 UAS-luciferase, luminescence, 20 h | Potency, µM (titrated, usually from 53.6 µM), for the others: at the top dose activity, negative = inhibition, hits mostly inhibitors | 310,000 compounds, 3.5% hits | AID 2546;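 note: Gal4-VP16 expression switched on by copper sulfate through the metallothionein promoter; potency is the fitted concentration of half-maximal effect; nearly all actives have a fitted effect of over 50% in size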
ELG1 DNA repair: blocks ELG1-dependent DNA repair in HEK293T cells; HEK293T ELG1-luciferase reporter, luminescence, 16 h; DNA damage induced by 5-fluorouridine; Potency, µM (highest dose often 46.1 µM), inactives show at the highest dose activity change, negative = inhibition, usual class: inhibitors; 330,000 compounds, 2.3% hits; AID 504467; note: potency is the fitted concentration of half-maximal effect; nearly all actives have a fitted effect of over 55% in size
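Step one: seed 2,000 cells per well. Step two: pin-transfer compound or DMSO alongside 5-fluorouridine. Step three: incubate 16 hr, 37 °C, 5% CO2. Step four: add ONE-Glo, wait 30 min, read luminescence.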
Active calls of the source: *; [ ] = remark or other dose. Unless noted, calls come from the whole dose curve; as a rule, active = well fitted curve in the direction sought with a large enough effect; inconclusive = small, poorly fitted or top-dose-only effect, or another doubt; inactive = no such curve, though single readings can be large; an effect the other way counts as inactive or inconclusive. % is set by controls: 0 for no effect and ±100 for the full control effect.

What do the screens show for `Cc1ccccc1CNCCCSc1nnnn1-c1ccccc1`?
TDP1 cell CPT: -23%; TDP1 cell noCPT: -27%

How did Cc1ccc(N=Cc2ccc(N(C)C)cc2)cc1 do in these assays?
IL-1B inflam inh: -14; TDP1 cell CPT: -2%; TDP1 cell noCPT: 2%; RORgamma inh: -9%; Gal4-VP16 FLuc: 0%; ELG1 DNA repair: 14%

Results for COc1ccccc1C(=O)NCCC(=O)N1CC=C(c2ccccc2)CC1 ?
IL-1B inflam inh: -18; TDP1 cell CPT: inconclusive; TDP1 cell noCPT: -18%; ELG1 DNA repair: inconclusive

How did Cc1ccc(Nc2c(-c3ccsc3)nc3cccc(C)n23)cc1 do in these assays?
TDP1 cell CPT: 16µM*; TDP1 cell noCPT: inconclusive

Results for c1ccc2c(c1)CC(N1CCCCC1)c1ccccc1S2 (stereo unspecified) ?
IL-1B inflam inh: 0; TDP1 cell CPT: inconclusive; TDP1 cell noCPT: inconclusive

How did NC(=O)C1CCN(C(=O)c2cc3c(s2)CCCC3)CC1 do in these assays?
IL-1B inflam inh: 11; TDP1 cell CPT: 6%; TDP1 cell noCPT: -11%; ELG1 DNA repair: inconclusive

What do the screens show for `O=C(Cc1ccc(NC(=O)N2CCCCc3ccccc32)cc1)NCc1ccccc1`?
TDP1 cell CPT: 23µM*; TDP1 cell noCPT: 23µM*

Results for CCOc1ncccc1C(=O)NNC(=O)c1ccccc1-n1cccc1 ?
IL-1B inflam inh: 24; TDP1 cell CPT: -1%; TDP1 cell noCPT: 13%; RORgamma inh: inconclusive; Gal4-VP16 FLuc: inconclusive; ELG1 DNA repair: 1%

How did COc1cccc(NS(=O)(=O)c2ccc3c(c2)C2C=CCC2C(c2ccc(C(=O)O)cc2)N3)c1 (stereo unspecified) do in these assays?
IL-1B inflam inh: 13; TDP1 cell CPT: -9%; TDP1 cell noCPT: -11%; RORgamma inh: 8%; Gal4-VP16 FLuc: -20%; ELG1 DNA repair: -13%

Results for Cc1cc(C)c(NC(=O)C2CCN(c3nc4ccccc4n4cccc34)CC2)c(C)c1 ?
TDP1 cell CPT: -107%; TDP1 cell noCPT: inconclusive

How did CCc1ccc(N(C(C)=O)c2nc(CCl)cs2)cc1 do in these assays?
IL-1B inflam inh: -23; TDP1 cell CPT: -10%; TDP1 cell noCPT: 10µM*; RORgamma inh: 10%; Gal4-VP16 FLuc: -3%; ELG1 DNA repair: 24%

Results for C/C(=N\NC(=O)c1ccc(F)cc1)c1ccc(N2CCOCC2)cc1 ?
IL-1B inflam inh: -15; TDP1 cell CPT: 15%; TDP1 cell noCPT: -10%; RORgamma inh: -21%; Gal4-VP16 FLuc: -3%; ELG1 DNA repair: inconclusive

What do the screens show for `O=C1C(Cl)=C(N2CCCCC2)C(=O)C(Cl)=C1c1cnc(N2CCCCC2)s1`?
IL-1B inflam inh: -71*; TDP1 cell CPT: 0.92µM*; TDP1 cell noCPT: 0.92µM*; RORgamma inh: inconclusive; Gal4-VP16 FLuc: inconclusive; ELG1 DNA repair: inconclusive

What do the screens show for `O=C(CC1(O)C(=O)N(CCc2ccccc2)c2ccccc21)c1ccccn1` (stereo unspecified)?
IL-1B inflam inh: -10; TDP1 cell CPT: 2.6µM*; TDP1 cell noCPT: 5.2µM*; RORgamma inh: 0%; Gal4-VP16 FLuc: 0%; ELG1 DNA repair: -8%

Results for CC(C)Cc1nc2cc(NS(=O)(=O)N(C)C)cc(C(=O)N3CCN(c4ccccc4)CC3)c2n1C ?
TDP1 cell CPT: 30%[9.04 µM]; TDP1 cell noCPT: -12%

What do the screens show for `COc1ccc(Cl)cc1C(=O)NC1CC(C)(C)NC(C)(C)C1`?
IL-1B inflam inh: 0; TDP1 cell CPT: -1%; TDP1 cell noCPT: 17%

Results for COc1ccc(C)cc1NC(=O)C1CCN(S(=O)(=O)c2cccc3cccnc23)CC1 ?
IL-1B inflam inh: 3; TDP1 cell CPT: -27%; TDP1 cell noCPT: inconclusive; RORgamma inh: 10%; Gal4-VP16 FLuc: -4%; ELG1 DNA repair: 23µM*

What do the screens show for `Cc1nn(C)c(C)c1/C=C(/C(=O)C(C)(C)C)n1cncn1`?
IL-1B inflam inh: -57*; TDP1 cell CPT: inconclusive; TDP1 cell noCPT: 23µM*; RORgamma inh: -12%; Gal4-VP16 FLuc: -10%; ELG1 DNA repair: inconclusive

What do the screens show for `CCCC(=O)N1CCCC1(C)C(=O)Nc1ccc(-n2cncn2)cc1` (stereo unspecified)?
IL-1B inflam inh: -6; TDP1 cell CPT: 10%; TDP1 cell noCPT: 28%

How did Cc1c(C(=O)Nc2cccc(C#N)c2)sc2nc3n(c(=O)c12)CCCCC3 do in these assays?
TDP1 cell CPT: 16µM*; TDP1 cell noCPT: 13µM*

How did COC(=O)Nc1sc2c(c1C(N)=O)CCCCCC2 do in these assays?
IL-1B inflam inh: -7; TDP1 cell CPT: 16µM*; TDP1 cell noCPT: 21µM*; RORgamma inh: 27%; Gal4-VP16 FLuc: 1%; ELG1 DNA repair: -9%

How did COc1ccc(NC(=O)CCS(=O)(=O)c2ccc(Br)s2)cc1 do in these assays?
IL-1B inflam inh: 27; TDP1 cell CPT: inconclusive; TDP1 cell noCPT: inconclusive; RORgamma inh: 24%; Gal4-VP16 FLuc: 23%; ELG1 DNA repair: 23%

What do the screens show for `CS(=O)(=O)N1CCCC(C(=O)N2CCN(c3cccc(Cl)c3)CC2)C1` (stereo unspecified)?
IL-1B inflam inh: -1; TDP1 cell CPT: 21µM*; TDP1 cell noCPT: inconclusive; RORgamma inh: -17%; Gal4-VP16 FLuc: -2%; ELG1 DNA repair: 4%

Results for CCCOC(=O)c1ccc(NC(=O)c2cccc(S(=O)(=O)N3CCN(C(C)=O)CC3)c2)cc1 ?
IL-1B inflam inh: -2; TDP1 cell CPT: inconclusive; TDP1 cell noCPT: 16µM*; RORgamma inh: inconclusive; Gal4-VP16 FLuc: inconclusive; ELG1 DNA repair: -11%

Results for CN1CCN(C(=O)CCCN2C(=O)/C(=C/c3cccc(Br)c3)SC2=S)CC1 ?
IL-1B inflam inh: -100*; TDP1 cell CPT: -22%; TDP1 cell noCPT: inconclusive; RORgamma inh: inconclusive; Gal4-VP16 FLuc: -6%; ELG1 DNA repair: -6%

What do the screens show for `O=C(O)CC1S/C(=N\N=C/c2ccccc2)N(c2ccc(O)cc2)C1=O` (stereo unspecified)?
IL-1B inflam inh: 13; TDP1 cell CPT: -2%; TDP1 cell noCPT: -2%; RORgamma inh: 3%; Gal4-VP16 FLuc: -3%; ELG1 DNA repair: 5%

How did CCCN(CC(=O)Nc1ccccc1C)C(=O)C1CC(=O)N(c2ccc(CC)cc2)C1 (stereo unspecified) do in these assays?
IL-1B inflam inh: 0; TDP1 cell CPT: -2%; TDP1 cell noCPT: -5%; ELG1 DNA repair: -5%

What do the screens show for `Cc1ccc(NC(=O)CSc2nc(N)cc(N)n2)cc1S(=O)(=O)N1CCOCC1`?
IL-1B inflam inh: 21; TDP1 cell CPT: -3%; TDP1 cell noCPT: -12%; RORgamma inh: inconclusive; Gal4-VP16 FLuc: -12%; ELG1 DNA repair: -6%

What do the screens show for `Cc1cccc(NC(=S)N2CCN(Cc3ccccc3)CC2)c1C`?
IL-1B inflam inh: 13; TDP1 cell CPT: -12%; TDP1 cell noCPT: inconclusive; RORgamma inh: 8.9µM*; Gal4-VP16 FLuc: inconclusive; ELG1 DNA repair: -11%
